# Assay results taken from the supplement of paper PMC7411054.
# Structures can show the parent of a compound that is named as a salt.
# How the values were obtained:
# Conditions in all cases: treatment time: 24 h
# A549-ACTB-RAB5A = assay: phenotypically active (imaging signature differs from DMSO and reproducible) at any of 0.3-9 uM (binary (1 = active, 0 = inactive)); higher = active
# How it was run: (§1)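 Live-cell features were measured per well and normalised to solvent control wells after fifteen gene-edited A549, HepG2 and WPMY1 reporter lines had been treated for 24 h at 0.3, 1, 3 or 9 µM in four wells each. A condition was deviating when ≥3 of 4 wells sat beyond the 95th percentile of control Euclidean distances. It was reproducible when the median replicate Pearson correlation exceeded the 95th percentile of non-replicates. Phenotypic activity demanded both.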
# A549-CANX-COX4 = assay: as above
# How it was run: as §1
# A549-GM130-SQSTM1 [1] = assay: as above
# How it was run: as §1
# A549-TUBA1B-RELA = assay: as above
# How it was run: as §1
# HepG2-ACTB-RAB5A [2] = assay: as above
# How it was run: as §1
# HepG2-CANX-COX4 = assay: as above
# How it was run: as §1
# HepG2-GM130-SQSTM1 [3] = assay: as above
# How it was run: as §1
# HepG2-TUBA1B-RELA = assay: as above
# How it was run: as §1
# WPMY1-ACTB-RAB5A = assay: as above
# How it was run: as §1
# WPMY1-CANX-COX4 = assay: as above
# How it was run: as §1
# WPMY1-GM130-SQSTM1 [4] = assay: as above
# How it was run: as §1
# WPMY1-TUBA1B-RELA = assay: as above
# How it was run: as §1
# A549-TP53BP1-CLTA = assay: as above
# How it was run: as §1
# HepG2-TP53BP1-CLTA = assay: as above
# How it was run: as §1
# WPMY1-TP53BP1-CLTA [5] = assay: as above
# How it was run: as §1
# WPMY1-GM130-SQSTM1 [6] = assay: lowest phenotypically active concentration; higher = less potent
# How it was run: as §1
# HepG2-GM130-SQSTM1 [7] = assay: as above
# How it was run: as §1
# HepG2-ACTB-RAB5A [8] = assay: as above
# How it was run: as §1
# WPMY1-TP53BP1-CLTA [9] = assay: as above
# How it was run: as §1
# A549-GM130-SQSTM1 [10] = assay: as above
# How it was run: as §1
SMILES,phenotypically active (A549-ACTB-RAB5A),phenotypically active (A549-CANX-COX4),phenotypically active (A549-GM130-SQSTM1 [1]),phenotypically active (A549-TUBA1B-RELA),phenotypically active (HepG2-ACTB-RAB5A [2]),phenotypically active (HepG2-CANX-COX4),phenotypically active (HepG2-GM130-SQSTM1 [3]),phenotypically active (HepG2-TUBA1B-RELA),phenotypically active (WPMY1-ACTB-RAB5A),phenotypically active (WPMY1-CANX-COX4),phenotypically active (WPMY1-GM130-SQSTM1 [4]),phenotypically active (WPMY1-TUBA1B-RELA),phenotypically active (A549-TP53BP1-CLTA),phenotypically active (HepG2-TP53BP1-CLTA),phenotypically active (WPMY1-TP53BP1-CLTA [5]),lowest phenotypically active concentration (WPMY1-GM130-SQSTM1 [6]),lowest phenotypically active concentration (HepG2-GM130-SQSTM1 [7]),lowest phenotypically active concentration (HepG2-ACTB-RAB5A [8]),lowest phenotypically active concentration (WPMY1-TP53BP1-CLTA [9]),lowest phenotypically active concentration (A549-GM130-SQSTM1 [10])
CN1[C@@H]2CC[C@H]1C[C@@H](OC(=O)[C@H](CO)c1ccccc1)C2 [Hyoscyamine (L)],0 (inactive),0 (inactive),0 (inactive),0 (inactive),0 (inactive),0 (inactive),0 (inactive),0 (inactive),0 (inactive),0 (inactive),0 (inactive),0 (inactive),–,–,–,–,–,–,–,–
C[N+]12CCC(CC1)C(OC(=O)C(O)(c1ccccc1)c1ccccc1)C2 (stereo unspecified) [clidinium],–,0 (inactive),–,–,0 (inactive),0 (inactive),0 (inactive),0 (inactive),0 (inactive),0 (inactive),0 (inactive),0 (inactive),0 (inactive),0 (inactive),0 (inactive),–,–,–,–,–
CCC(=O)C(CC(C)N(C)C)(c1ccccc1)c1ccccc1 (stereo unspecified) [methadone],0 (inactive),0 (inactive),0 (inactive),0 (inactive),0 (inactive),0 (inactive),0 (inactive),0 (inactive),0 (inactive),0 (inactive),0 (inactive),0 (inactive),–,–,–,–,–,–,–,–
C[C@]12CC[C@H]3[C@@H](CCC4=CC(=O)CC[C@@]43C)[C@@H]1CC[C@@H]2O [testosterone],0 (inactive),0 (inactive),0 (inactive),0 (inactive),0 (inactive),1 (active),0 (inactive),0 (inactive),0 (inactive),0 (inactive),1 (active),0 (inactive),0 (inactive),0 (inactive),0 (inactive),9 µM,–,–,–,–
N#Cc1c(Oc2cccc(OS(=O)(=O)CCCC(F)(F)F)c2)cccc1C(F)(F)F,0 (inactive),0 (inactive),0 (inactive),0 (inactive),0 (inactive),0 (inactive),1 (active),0 (inactive),0 (inactive),0 (inactive),0 (inactive),0 (inactive),0 (inactive),0 (inactive),0 (inactive),–,9 µM,–,–,–
C[C@H]1CCCC=C[C@@H]2C[C@H](O)C[C@H]2[C@H](O)C=CC(=O)O1 [brefeldin-a],–,1 (active),–,–,1 (active),1 (active),1 (active),1 (active),1 (active),1 (active),1 (active),1 (active),1 (active),1 (active),1 (active),≤ 0.3 µM,≤ 0.3 µM,≤ 0.3 µM,≤ 0.3 µM,–
O=C1CCCN1CC#CCN1CCCC1 [Oxotremorine sesquifumarate],–,0 (inactive),–,–,0 (inactive),0 (inactive),0 (inactive),0 (inactive),0 (inactive),0 (inactive),0 (inactive),0 (inactive),0 (inactive),0 (inactive),0 (inactive),–,–,–,–,–
CCN(CC)CCN1C(=O)CN=C(c2ccccc2F)c2cc(Cl)ccc21 [flurazepam],0 (inactive),0 (inactive),0 (inactive),0 (inactive),0 (inactive),1 (active),0 (inactive),0 (inactive),0 (inactive),0 (inactive),0 (inactive),0 (inactive),0 (inactive),0 (inactive),0 (inactive),–,–,–,–,–
C=C1C/C(=C\C)C(=O)O[C@@H]2CCN3CC=C(COC(=O)[C@]1(C)O)[C@H]23 [Seneciphylline],0 (inactive),0 (inactive),0 (inactive),0 (inactive),0 (inactive),0 (inactive),0 (inactive),0 (inactive),0 (inactive),0 (inactive),0 (inactive),0 (inactive),0 (inactive),1 (active),0 (inactive),–,–,–,–,–
c1ccc([C@@H]2C[C@H]2NC2CCNCC2)cc1 [GSK LSD 1 dihydrochloride],0 (inactive),0 (inactive),0 (inactive),0 (inactive),0 (inactive),0 (inactive),0 (inactive),0 (inactive),0 (inactive),0 (inactive),1 (active),0 (inactive),0 (inactive),0 (inactive),0 (inactive),9 µM,–,–,–,–
C[C@H]1C(=O)O[C@@H]2CCN3CC=C(COC(=O)[C@](C)(O)[C@]1(C)O)[C@H]23 [Monocrotaline],0 (inactive),0 (inactive),0 (inactive),1 (active),0 (inactive),0 (inactive),0 (inactive),0 (inactive),0 (inactive),0 (inactive),0 (inactive),0 (inactive),0 (inactive),0 (inactive),0 (inactive),–,–,–,–,–
C[C@@H]1NCCc2cc(O)c(O)cc21 [Salsolinol hydrobromide],0 (inactive),0 (inactive),0 (inactive),0 (inactive),0 (inactive),0 (inactive),0 (inactive),0 (inactive),0 (inactive),0 (inactive),1 (active),0 (inactive),0 (inactive),0 (inactive),0 (inactive),9 µM,–,–,–,–
O=C1C=C2C=C[C@@H]3C[C@@]2(O1)[C@H]1CCCCN31 [Securinine],0 (inactive),0 (inactive),0 (inactive),0 (inactive),0 (inactive),0 (inactive),1 (active),0 (inactive),0 (inactive),0 (inactive),0 (inactive),1 (active),0 (inactive),0 (inactive),0 (inactive),–,9 µM,–,–,–
C[C@H]1CC[C@@H]2N(C1)C[C@H]1[C@@H]3C[C@H]4[C@@H](CC(=O)[C@H]5C[C@@H](O)CC[C@@]54C)[C@@H]3CC[C@H]1[C@]2(C)O [Imperialine],0 (inactive),0 (inactive),0 (inactive),0 (inactive),0 (inactive),0 (inactive),0 (inactive),0 (inactive),1 (active),1 (active),0 (inactive),0 (inactive),0 (inactive),0 (inactive),0 (inactive),–,–,–,–,–
C/C=C(/C)C(=O)O[C@H]1CC[C@@]2(C)[C@@H]3CC[C@H]4[C@]5(O)C[C@H](O)[C@@]6(O)[C@@H](CN7C[C@@H](C)CC[C@H]7[C@@]6(C)O)[C@]5(O)C[C@@]42O[C@]13O [Veratrine],0 (inactive),0 (inactive),0 (inactive),0 (inactive),0 (inactive),0 (inactive),0 (inactive),1 (active),0 (inactive),0 (inactive),0 (inactive),0 (inactive),0 (inactive),0 (inactive),0 (inactive),–,–,–,–,–
N[C@@H]1C[C@H]1c1cc(F)cc(F)c1OCc1ccccc1,0 (inactive),0 (inactive),0 (inactive),0 (inactive),0 (inactive),0 (inactive),0 (inactive),0 (inactive),1 (active),0 (inactive),1 (active),0 (inactive),0 (inactive),0 (inactive),1 (active),9 µM,–,–,9 µM,–
C[C@]1(C(=O)O)CCC[C@]2(C)c3cc(O)ccc3CC[C@@H]12 [Podocarpic acid],–,0 (inactive),–,–,0 (inactive),0 (inactive),0 (inactive),0 (inactive),0 (inactive),0 (inactive),0 (inactive),0 (inactive),0 (inactive),0 (inactive),0 (inactive),–,–,–,–,–
CC(C)(C)c1cc(C=C(C#N)C#N)cc(Br)c1O,0 (inactive),0 (inactive),1 (active),0 (inactive),0 (inactive),0 (inactive),0 (inactive),0 (inactive),0 (inactive),0 (inactive),0 (inactive),0 (inactive),0 (inactive),0 (inactive),0 (inactive),–,–,–,–,9 µM
CCCN1C[C@H](CSC)C[C@@H]2c3cccc4[nH]cc(c34)C[C@H]21 [pergolide],0 (inactive),0 (inactive),0 (inactive),0 (inactive),0 (inactive),0 (inactive),0 (inactive),0 (inactive),0 (inactive),0 (inactive),1 (active),0 (inactive),0 (inactive),0 (inactive),0 (inactive),9 µM,–,–,–,–
CC(C)c1cccc(C(C)C)c1O [propofol],0 (inactive),0 (inactive),0 (inactive),0 (inactive),0 (inactive),0 (inactive),0 (inactive),0 (inactive),0 (inactive),0 (inactive),1 (active),0 (inactive),0 (inactive),0 (inactive),0 (inactive),3 µM,–,–,–,–
